Measured values reported in the supplement of paper PMC10600219.
Counter-ions that a name gives are not always drawn. The full ranking holds about 2,800 compounds; the median of “cell viability relative to vehicle” is about 0.98, and the lowest 2% start at about 0.45. The sample holds the lowest values, similar compounds and a random draw of the others, so the mix is not that of the screen.

The compounds below were run on NCI-H2228 alectinib-DTP (assay: cell viability relative to vehicle (fraction of vehicle); NCI-H2228 is an ALK-positive lung cancer line and DTP means drug-tolerant persister; higher = less growth inhibition). Settings: 100 nM; treatment time 6 days.
In short: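 Each value is viability relative to vehicle-treated cells, measured as ATP with the CellTiter-Glo 3D Cell Viability Assay. Parental NCI-H2228 cells and drug-tolerant persisters (1000 nM targeted drug, 13 days) in 384-well plates received the 3114-agent TargetMol anti-cancer compound library at 100 nM, or DMSO, and were read 6 days later.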

SMILES	cell viability
CC(C)[C@]12O[C@H]1[C@@H]1O[C@]13[C@]1(O[C@H]1C[C@H]1C4=C(CC[C@@]13C)C(=O)OC4)[C@@H]2O [Triptolide]	0.133
CCCC(C)(C)c1ccc2c(c1)OC(C)(C)[C@@H]1CC=C(C)C[C@@H]21	0.862
Cc1ccc(/N=C/N(C)/C=N/c2ccc(C)cc2C)c(C)c1 [Amitraz]	0.902
COc1ccc2c(c[n+](C)c3c4cc5c(cc4ccc23)OCO5)c1OC [Chelerythrine]	1.03
COc1ccc2c(c[n+](C)c3c4cc5c(cc4ccc23)OCO5)c1OC [Chelerythrine chloride]	1.04
CC(=O)O[C@H]1C(=O)[C@@]2(C)[C@H]([C@H](OC(=O)c3ccccc3)[C@]3(O)C[C@H](O)C(C)=C1C3(C)C)[C@]1(OC(C)=O)CO[C@@H]1C[C@@H]2O [Baccatin III]	1
C/C(=C\c1csc(C)n1)[C@@H]1C[C@@H]2O[C@]2(C)CCC[C@H](C)[C@H](O)[C@@H](C)C(=O)C(C)(C)[C@@H](O)CC(=O)O1 [Epothilone B]	0.433
C/C(=C\c1csc(C)n1)[C@@H]1C[C@@H]2O[C@@H]2CCC[C@H](C)[C@H](O)[C@@H](C)C(=O)C(C)(C)[C@@H](O)CC(=O)O1 [Epothilone A]	0.529
C[C@@H]1C(=O)O[C@H]2[C@H](O)[C@@]34O[C@@H]5OC(=O)[C@H](O)[C@@]56[C@H](C(C)(C)C)[C@H](O)C(OC3=O)[C@]64[C@@]12O (stereo partly specified) [Ginkgolide C]	0.969
C/C=C/c1cc(OC)c(OC)cc1OC [alpha-Asarone]	0.92
NC[C@H](CC(=O)O)c1ccc(Cl)cc1 [(R)-baclofen]	1.07
NCCc1c[nH]c2ccccc12 [Tryptamine]	1.12
NCCCNCCCN [Bis(3-aminopropyl)amine]	0.833
CO[C@H]1C[C@H](O[C@H]2CC[C@]3(C)[C@H]4CC[C@]5(C)[C@@H](C6=CC(=O)OC6)CC[C@]5(O)[C@@H]4CC[C@]3(O)C2)O[C@H](C)[C@H]1O[C@@H]1O[C@H](CO)[C@@H](O)[C@H](O)[C@H]1O [Periplocin]	0.443
CC(=O)O[C@H]1C[C@H](O[C@H]2[C@@H](O)C[C@H](O[C@H]3[C@@H](O)C[C@H](O[C@H]4CC[C@@]5(C)[C@H](CC[C@@H]6[C@@H]5C[C@@H](O)[C@]5(C)[C@@H](C7=CC(=O)OC7)CC[C@]65O)C4)O[C@@H]3C)O[C@@H]2C)O[C@H](C)[C@H]1O[C@@H]1O[C@H](CO)[C@@H](O)[C@H](O)[C@H]1O [Lanatoside C]	0.49
CCC(C)C(=O)O[C@@H]1[C@@H](OC(C)=O)[C@]2(C)[C@H](C(C)=O)CC[C@@]23O[C@]32CC[C@H]3C[C@@H](O[C@H]4C[C@@H](OC)[C@H](O[C@@H]5O[C@H](C)[C@@H](O)[C@@H](OC)[C@H]5O)[C@@H](C)O4)CC[C@]3(C)[C@@H]12 (stereo partly specified) [Tenacissoside H]	1.14
NCC(CC(=O)O)c1ccccc1 (stereo unspecified) [Phenibut]	1.03
COc1ccc2c(c1O)-c1c(OC)c(OC)cc3c1[C@H](C2)N(C)CC3 [(+)-Isocorydine hydrochloride]	0.9
CCC12C=CCN3CC[C@@]4(c5ccc(OC)cc5N(C)[C@H]4[C@@](O)(C(=O)OC)[C@@H]1OC(C)=O)[C@@H]32 (stereo partly specified) [Vindoline]	1.1
N#CC(C#N)=Cc1ccc([N+](=O)[O-])c(O)c1	1.05
C[C@H]1CCC/C=C/[C@@H]2C[C@H](O)C[C@H]2[C@H](O)/C=C/C(=O)O1 [Brefeldin A]	0.0894
C[C@H]1C(=O)O[C@@H]2CCN3CC=C(COC(=O)[C@](C)(O)[C@]1(C)O)[C@H]23 [Monocrotaline]	0.941
C[N+]1([O-])[C@@H]2CC(OC(=O)[C@H](CO)c3ccccc3)C[C@H]1[C@@H]1O[C@@H]12 (stereo partly specified) [Scopolamine N-oxide HBr]	1.07
C[C@@H]1CCC=C2C(=O)C[C@H]3OOC(C)(C)[C@H]3[C@]21C [Nardosinone]	0.941
COc1ccc2c(c1)[nH]c1c(C)nccc12 [Harmine]	0.801
Nc1ncnc2c1ccn2[C@@H]1O[C@H](CO)[C@@H](O)[C@H]1O [Tubercidin]	0.389

SMILES	cell viability
CC(=O)Nc1ccc(OC[C@](C)(O)C(=O)Nc2ccc([N+](=O)[O-])c(C(F)(F)F)c2)cc1 [Andarine]	0.917
C[C@H](CS(C)(=O)=O)n1ccc2c(C(F)(F)F)c(C#N)ccc21	1.09
O=P(O)(NCCCl)NCCCl [Palifosfamide]	1.17
Cc1c(N[C@@H](c2nnc(-c3ccc(C#N)cc3)o2)[C@H](C)O)ccc(C#N)c1Cl [Testolone]	1.21
C[C@]12CC[C@H](O)C[C@H]1CC[C@@H]1[C@@H]2CC[C@]2(C)[C@@H](c3ccc(=O)oc3)C[C@H]3O[C@]132 [Resibufogenin]	1.07
C[C@]12CC[C@H](O)C[C@@H]1CC[C@@H]1[C@@H]2CC[C@]2(C)C(=O)CC[C@@H]12 [Epiandrosterone]	0.814
C[C@]12CC[C@H](O)C[C@H]1CC[C@@H]1[C@@H]2CC[C@]2(C)[C@@](O)(c3ccoc3)CC[C@]12O [Rostafuroxin]	0.988
C[C@]12CC[C@H](O)C[C@H]1CC[C@@H]1[C@@H]2CC[C@]2(C)[C@@H](c3ccc(=O)oc3)CC[C@]12O [Bufalin]	0.101
CC(=O)O[C@H]1[C@H]2O[C@]23[C@@H]2CC[C@@H]4C[C@@H](O)CC[C@]4(C)[C@H]2CC[C@]3(C)[C@H]1c1ccc(=O)oc1 [Cinobufagin]	0.142
Cc1c(C(=O)Nc2cccc(C(F)(F)F)c2)cc(-c2ccccc2)n1CCCN1CCOCC1	0.946
Cc1ccccc1-n1c(Cn2cnc3c(N)ncnc32)nc2cccc(C)c2c1=O	1.07
C=C1C2CC3(C1O)C1CC4C5(C)CCC(O)C4(C1N(CC)C5)C3CC2=O (stereo unspecified) [Napellonine]	0.931
CCO[C@H]1O[C@@H]2O[C@@]3(C)CC[C@H]4[C@H](C)CC[C@@H]([C@H]1C)[C@@]24OO3 [Arteether]	0.856
CC(=O)OC(C)(C)/C=C/C(=O)[C@](C)(O)[C@H]1[C@H](O)C[C@@]2(C)[C@@H]3CC=C4[C@H](C[C@H](O)C(=O)C4(C)C)[C@]3(C)C(=O)C[C@]12C [Cucurbitacin B]	0.146
COc1ccc2c(c1OC)CN1CCc3cc4c(cc3C1C2)OCO4 (stereo unspecified) [Tetrahydroberberine THB]	1.01
CCc1c2c(nc3ccccc13)-c1cc3c(c(=O)n1C2)COC(=O)[C@]3(O)CC [7-Ethylcamptothecin]	0.361
CC[C@@]1(O)C(=O)OCc2c1cc1n(c2=O)Cc2cc3ccccc3nc2-1 [(S)-(+)-Camptothecin]	0.36
COc1ccc(/C=C/C=C2C(=O)NC(=O)NC2=O)cc1	0.972
N#C/C=C1/C=C[C@@H](O)[C@H](O)[C@H]1O[C@@H]1O[C@H](CO)[C@@H](O)[C@H](O)[C@H]1O [Griffonin]	0.984
Clc1ccc([C@]23CNC[C@H]2C3)cc1Cl [Amitifadine hydrochloride]	1.06
CC(=O)O[C@H]1CC[C@H]2[C@@H]3CCC4=CC(=O)CCC4=C3C=C[C@]12C [Trenbolone acetate]	1.15
N#C[C@H](O[C@@H]1O[C@H](CO[C@@H]2O[C@H](CO)[C@@H](O)[C@H](O)[C@H]2O)[C@@H](O)[C@H](O)[C@H]1O)c1ccccc1 [Amygdalin]	0.879
N#Cc1nn(-c2c(Cl)cc(C(F)(F)F)cc2Cl)c(N)c1[S+]([O-])C(F)(F)F (stereo unspecified) [Fipronil]	0.905
CC1=C[C@H]2[C@@]3(O)[C@H](C)[C@@H](O)[C@]4(O)[C@H]([C@@H]3C=C(CO)C[C@]2(O)C1=O)C4(C)C [Phorbol]	0.999
O=C(/C=C/c1ccccc1)OC[C@H]1O[C@@H](O[C@@H]2OC=C[C@H]3[C@H](O)[C@@H]4O[C@]4(CO)[C@@H]23)[C@H](O)[C@@H](O)[C@@H]1O [Picroside I]	1.06
